Source: PubChem BioAssay
TEAD-YAP inh: TEAD-YAP interaction inhibition, primary screen, TEAD-YAP interaction inhibitor project, luminescence, HEK-TIYL cells | TEAD-Gal4/YAP UAS-luciferase luminescence | inhibition, % at 9.12 µM | 640,000 compounds, 1.4% hits; in the data active = inhibition above about 32%;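 also: 0% = median of test compound wells and 100% = reference inhibitor wells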
MITF inh: MITF inhibitors, primary screen, biochemical, AlphaScreen, human | AlphaScreen MITF homodimerization, bead proximity signal | inhibition, % at 2.6 µM | 650,000 compounds, 0.91% hits; in the data active = inhibition above about 50%;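 also: 0% = vehicle wells with protein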
FBW7 activator: FBW7 E3 ligase activators, primary screen, biochemical, AlphaScreen, human | AlphaScreen FBW7–phospho-cyclin E peptide binding, activator screen | normalized activity (activation), % at 26.1 µM | F-box/WD repeat-containing protein 7 (Homo sapiens), Q969H0 | AID 1259310, 2017 | 650,000 compounds, 0.13% hits; in the data active = normalized activity above about 1.9%;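 also: purified mutant Fbw7 with reduced substrate affinity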
GPR151 ag: activators of human GPR151, primary screen, cell-based, PathHunter beta-arrestin, luminescence; G-protein coupled receptor 151 (Homo sapiens), Q8TDV0; PathHunter beta-arrestin GPR151 cells; activation, % at 11.2 µM; 650,000 compounds, 1% hits; in the data active = activation above about 4.9%;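 also: 0% = median of compound wells and 100% = cells with positive control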
Target sequence (Q8TDV0 whole entry, looked up): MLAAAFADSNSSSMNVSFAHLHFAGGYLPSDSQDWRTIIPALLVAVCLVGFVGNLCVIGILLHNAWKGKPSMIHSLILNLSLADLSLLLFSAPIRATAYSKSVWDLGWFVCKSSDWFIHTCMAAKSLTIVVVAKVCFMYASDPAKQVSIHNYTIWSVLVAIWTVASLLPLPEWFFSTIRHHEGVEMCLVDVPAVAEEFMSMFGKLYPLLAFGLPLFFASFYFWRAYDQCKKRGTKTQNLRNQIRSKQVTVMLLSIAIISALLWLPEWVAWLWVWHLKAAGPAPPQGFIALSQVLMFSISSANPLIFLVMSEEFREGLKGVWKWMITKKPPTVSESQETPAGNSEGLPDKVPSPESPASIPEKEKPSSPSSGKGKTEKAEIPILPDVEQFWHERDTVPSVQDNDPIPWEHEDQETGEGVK
Numbers without * were called inactive. Most compounds without a hit are left out; they make up all but 3.5% or so of the library.

SMILES | TEAD-YAP inh | MITF inh | FBW7 activator | GPR151 ag
CCOC(=O)C1CCN(C(=O)CSCc2c(Cl)cccc2Cl)CC1 | 3 | 2 | 0 | -1
Cc1n[nH]c(=O)nc1N/N=C/c1cc(Br)ccc1O | 76* | 116* | 0 | -3
Cc1ccc(-n2ncc3c(SCC(=O)NC(C)C)ncnc32)c(C)c1 | 0 | 2 | 0 | 1
OCCNc1nc(Nc2ccccc2)nc2c1ncn2-c1ccccc1 | 50* | 7 | 0 | -1
COc1cc(Nc2nccn3c(-c4ccc(C)cc4)cnc23)cc(OC)c1OC | 46* | -6 | -1 | 0
COc1ccc(C(=O)C2=NCCc3cc(OC)c(OC)cc32)cc1OC | -3 | 5 | 0 | -1
CCC(CC)C(=O)Nc1cccc(C(=O)Nc2ccc3c(c2)OCCO3)c1 | -66 | 9 | 0 | 1
O=C(NCc1ccccn1)c1ccc(N2CCCCCC2)c([N+](=O)[O-])c1 | -7 | 8 | 0 | 1
CS(=O)(=O)N1CCN(Cc2ccc(Cl)cc2)CC1 | 41* | -4 | 0 | 0
Cc1ccc(-c2ncn(-c3ccc(Nc4ncc5ccc(Br)cc5n4)cc3)n2)cn1 | 4 | -7 | 0 | 1
Fc1ccc(-n2ncc3c(NC4CCCC4)ncnc32)cc1 | -22 | -6 | 0 | 0
CCOc1ccccc1CN1CCC(N2CCOCC2)CC1 | -6 | 50 | 0 | -1
O=C1/C(=C/C=C/c2ccco2)CCC/C1=C\C=C\c1ccco1 | -2 | 64* | 0 | 0
COc1cc(Nc2nc(-c3ccc(N4CCOCC4)nc3)nc3nc[nH]c23)cc(OC)c1OC | 52* | 21 | 1 | -1
COc1ccc(-c2n[nH]c3c2C(c2ccc(F)cc2)NC3=O)cc1 (stereo not given) | 14 | 4 | 0 | 2
CN(CCc1ccccn1)C(=O)CCC1CCCN(S(=O)(=O)Cc2ccccc2)C1 (stereo not given) | -3 | 11 | 0 | -1
CCN(CC)c1nc(Nc2ccc(N3CCOCC3)cc2)nc(Nc2nc3ccccc3n2C)n1 | 22 | -1 | 0 | -1
Cc1nc2c(cnn2-c2ccccc2)c(=O)n1Cc1ccccc1 | 9 | -3 | 0 | 3
FC(F)(F)c1cccc(CNc2ccnc(Nc3ccc(N4CCOCC4)cc3)n2)c1 | 64* | 25 | 0 | -2
N#C/C(=C\c1cc2c(cc1Br)OCO2)C(=O)Nc1ccccc1C(=O)O | -1 | 7 | 0 | 0
O=C(CSc1nnc(NC(=O)Cc2ccccc2)s1)NCC1CCCO1 (stereo not given) | -7 | -6 | 0 | -1
CCN(C(C)=O)c1nnc(-c2ccc(C)cc2)s1 | 47* | -1 | 0 | -4
CC(=O)c1cccc(-c2nc(NCCO)c3ncn(C(C)C)c3n2)c1 | 55* | 16 | 0 | 2
CN(c1ccccc1)S(=O)(=O)c1ccc(/C(O)=C(\C#N)c2nc3ccccc3s2)cc1 | -10 | 5 | 0 | -1
Cn1c(=O)oc2cc(S(=O)(=O)NC3CCN(Cc4ccccc4)CC3)ccc21 | -1 | 13 | 0 | -1
SMILES | TEAD-YAP inh | MITF inh | FBW7 activator | GPR151 ag
COc1ccc(NC(=O)c2ccc(C)cc2Cl)cc1 | 73* | 48 | 0 | -5
Cc1cc(NC(=O)CSc2nc3ccccc3c3nc(CCc4c[nH]c5ccccc45)nn23)n[nH]1 | 61* | -10 | 0 | 1
COc1ccc(CN2CCCC(N3CCC(CO)CC3)C2)c(OC)c1OC (stereo not given) | 1 | -5 | 0 | 1
CCOC(=O)c1nn2c(C(F)(F)F)cc(-c3ccc(Br)o3)nc2c1Br | -3 | 13 | 1 | 1
CCn1c(Sc2ccc([N+](=O)[O-])cc2C=O)nnc1-c1ccco1 | 51* | -5 | 0 | 0
COc1ccc(C(=O)NNC(=O)C(C)Oc2ccc(Cl)cc2Cl)cc1 (stereo not given) | -1 | 13 | 1 | 0
O=C1OC(c2ccc(Cl)cc2)=N/C1=C/c1ccccc1OC(=O)c1ccc(Br)cc1 | -3 | -15 | 0 | 1
COc1ccc(CN2C[C@@H]3C[C@@H](c4cccc5nonc45)N4CCC[C@@]34C2=O)cc1 | -1 | 11 | 0 | 0
COc1cc(CNC(C)(C)CO)c(Br)cc1OC(C)C | 12 | 3 | 0 | 0
O=C1NC(=O)N(c2ccccc2F)C(=O)/C1=C/c1ccc(I)o1 | 5 | 52* | 0 | 0
Cc1ccc2nc(-c3sc4nc(C)ccc4c3N)[nH]c2c1 | 72* | -3 | 0 | 0
Nc1ccc(NC(=O)CN2CCCCC2)cc1 | 6 | 2 | 2.0* | 0
CCOCCCNC(=O)c1ccc2c(c1)N=C(C)c1cc(C)ccc1S2 | 68* | 3 | 0 | 0
c1ccc(Oc2cccc(CN3CCSCC3)c2)cc1 | 0 | 43 | 0 | 0
Nc1ccc(C(=O)Nc2ccc3nc(-c4ccccc4)[nH]c3c2)cc1 | -37 | -15 | 0 | 3
CC(C)n1cnc2c(NCc3nc4ccccc4[nH]3)nc(Nc3ccncc3)nc21 | 90* | -1 | 0 | 0
Clc1ccc(Nc2ncnc3sc4c(c23)CCCC4)cc1 | -1 | -6 | 0 | 2
COc1cccc(C2C=C(c3cccc(Br)c3)Nc3ncnn32)c1 (stereo not given) | 39* | 25 | 0 | 1
O=C1c2cccc3cccc(c23)C(=O)N1CCNCCO | 64* | -11 | 0 | 0
O=C(/C=C/c1ccccc1[N+](=O)[O-])Nc1ncc([N+](=O)[O-])s1 | -51 | 6 | 0 | -2
COc1ccc(N2C(N)=C(C#N)C(c3ccsc3)C3=C2CCCC3=O)cc1 (stereo not given) | 45* | 10 | 0 | 1
O=C1NCC(Cn2c3ccccc3c3ccccc32)O1 (stereo not given) | 2 | 21 | 1 | -2
Nc1c(Cl)ncnc1N1CCOCC1 | 7 | 18 | 0 | 0
Fc1cc(-c2ccnc(Nc3ccc(-n4cnc(Br)n4)cc3)n2)cc(N2CCOCC2)c1 | 6 | -8 | 0 | 0
CCC(=O)NC(c1ccc(OC)c(OC)c1)c1ccc2cccnc2c1O (stereo not given) | 87* | 59* | -2 | -1
